Source: ChEMBL document CHEMBL4513146, “CO-ADD screening of Karazin Kharkiv National University (Ukraine) compounds”
Potency and affinity values are given separately.

Columns and labels:
[1] = system: Klebsiella pneumoniae; settings: Concentration 32 ug.mL-1;; ASSAY_TEST Inhibition of Bacterial Growth; detection method Absorption (OD600); MEDIA CAMHB; plate type 384well; NBS; CORNING #3640; time 18 hr
[2] = system: Candida albicans; settings: Concentration 32 ug.mL-1; ASSAY_TEST Inhibition of Fungal Growth; detection method Absorption (OD530)
[3] = system: Cryptococcus neoformans; settings: Concentration 32 ug.mL-1; ASSAY_TEST Inhibition of Fungal Growth; detection method Resazurin; Absorption (OD600-OD570); plate type 384well; NBS; CORNING #3640

Structure (SMILES) | Inhibition [1] | Inhibition [2] | Inhibition [3]
CCc1ccc(NC(=O)Cn2nc3c(Sc4ccccc4)nccn3c2=O)cc1 | 6.05% | 4.46% | -8.51%
CCc1nnc2ccc(S(=O)(=O)N(Cc3ccc(OC)cc3)c3cccc(F)c3)cn12 | 4.14% | 4.82% | -8.59%
CCCc1nnc2c(=O)n(CC(=O)Nc3cccc(C#N)c3)c3ccccc3n12 | 0.67% | -0.31% | -17.76%
O=C1CCCN1c1ccc(Cn2nc3ccc(-c4ccccc4)nn3c2=O)cc1 | 10.51% | -0.02% | -12.26%
COC(=O)c1ccc(NC(=O)Cn2nc3c4cc(-c5ccc(F)cc5)nn4ccn3c2=O)cc1 | 11.64% | 3.5% | -12.29%
O=C(Cn1nc2ccc(-c3ccccc3)nn2c1=O)Nc1ccc(F)cc1 | 7.53% | 0.88% | -10.36%
O=C(Cn1nc2c(N3CCOCC3)nccn2c1=O)NCc1cccc(C(F)(F)F)c1 | 8.39% | 5.12% | -4.87%
CC(=O)c1ccc(NC(=O)Cn2nc3ccc(-c4ccccc4)nn3c2=O)cc1 | 10.95% | 2.61% | -13.06%
CCc1ccc(N(Cc2cc(F)cc(F)c2)S(=O)(=O)c2cccn3c(C)nnc23)cc1 | 2.59% | 0.73% | -2.77%
Cc1ccccc1-c1noc(Cn2nc3ccc(-c4ccccc4)nn3c2=O)n1 | 4.12% | 31.81% | -15.26%
